One test deals with T1, Br (Drosophila melanogaster, UniProt Q24206 697-775).
T1 sequence: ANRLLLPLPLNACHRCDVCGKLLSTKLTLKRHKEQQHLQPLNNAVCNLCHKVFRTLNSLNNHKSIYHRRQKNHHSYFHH
The test is described as follows: FP; 33 mM phosphate pH 7.0, 90 mM NaCl, 0.01% Tween 20, 0.1 mM DTT, 0.5% agarose; room temperature. To be noted: tags: N-GST (pGEX-6P-1, kept); dsDNA, one strand shown.
Turning to GCAATTAGAAAAC, the binding signal was 3.05 Kd / Kd of best base at the position.
Same read-out and setting: the value for GGAATTATAAAAC was 59.2 Kd / Kd of best base at the position; that for GGAATTAGAAAAA was 1.22 Kd / Kd of best base at the position; that for GGAATTAGAAAAT was 1.5 Kd / Kd of best base at the position.
Same read-out and setting: the value for TGAATTAGAAAAC was 2.02 Kd / Kd of best base at the position.
For orientation: Kd means the free concentration of one partner at which half of the binding sites on the other are occupied at equilibrium, for simple one-to-one binding. A low value points to a tighter complex. For the sequence GGAATTAGAAAAC, the Kd was approximately 6.3 nM.
Regarding GGAATTACAAAAC, the binding signal was 109 Kd / Kd of best base at the position.

In another test the target is T2, Hb (Drosophila melanogaster, UniProt P05084 225-364).
T2 sequence: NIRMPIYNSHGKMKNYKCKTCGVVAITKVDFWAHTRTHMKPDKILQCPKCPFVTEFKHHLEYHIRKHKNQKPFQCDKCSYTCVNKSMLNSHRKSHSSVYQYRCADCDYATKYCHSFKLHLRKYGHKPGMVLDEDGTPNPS
Described as above. The following applies: tags: N-GST (pGEX-6P-1, kept); dsDNA, one strand shown.
For the sequence AGTTTTTAAGGC, the binding signal is 9.25 Kd / Kd of best base at the position.
Still for that read-out and setting: the value for AGTTGTTTAGGC was 9.25 Kd / Kd of best base at the position.
Same read-out and setting: with AGTTTGTTAGGC the figure was 11.9 Kd / Kd of best base at the position; with AGTTTTTCAGGC, 10.3 Kd / Kd of best base at the position; with AGTTTTTTAGGA, 1.46 Kd / Kd of best base at the position.
Same read-out and setting: with TGTTTTTTAGGC the figure was 1.1 Kd / Kd of best base at the position.
In the case of GGTTTTTTAGGC, the binding signal was 1.46 Kd / Kd of best base at the position.
For the sequence AGTTTTCTAGGC, the binding signal was 15 Kd / Kd of best base at the position.
Take AGGTTTTTAGGC: the binding signal was 1.26 Kd / Kd of best base at the position.
The same measure, in the same setting: the value for AGTTTTTTGGGC was 6.22 Kd / Kd of best base at the position; that for AATTTTTTAGGC was 1.04 Kd / Kd of best base at the position.
Still for that read-out and setting: with AGTTTATTAGGC the figure was 11 Kd / Kd of best base at the position.
The same measure, in the same setting: with AGTTCTTTAGGC the figure was 13.1 Kd / Kd of best base at the position; with AGTTATTTAGGC, 10.2 Kd / Kd of best base at the position; with AGTTTTTTTGGC, 6.04 Kd / Kd of best base at the position.
As for AGTTTTTTAGTC, the binding signal is 1.14 Kd / Kd of best base at the position.
On the same count and under the same terms, the value for AGTGTTTTAGGC was 6.19 Kd / Kd of best base at the position; that for AGTTTTTTAGGT was 1.01 Kd / Kd of best base at the position.
On the same count and under the same terms, with AGTATTTTAGGC the figure was 8.15 Kd / Kd of best base at the position.
With AGTTTTTTAGGC, the Kd is approximately 12.5 nM.
Consider CGTTTTTTAGGC, for which the binding signal is 1.23 Kd / Kd of best base at the position.
On the same count and under the same terms, with AGTTTTTTAAGC the figure was 1.31 Kd / Kd of best base at the position; with AGCTTTTTAGGC, 2.23 Kd / Kd of best base at the position; with AGTTTTTTAGAC, 1.59 Kd / Kd of best base at the position.
Same read-out and setting: with AGTTTTGTAGGC the figure was 9.72 Kd / Kd of best base at the position.
On the same count and under the same terms, with AGTCTTTTAGGC the figure was 8.66 Kd / Kd of best base at the position.
With AGTTTTATAGGC, the binding signal is 9.8 Kd / Kd of best base at the position.
Same read-out and setting: with AGTTTTTTAGCC the figure was 1.11 Kd / Kd of best base at the position.
The same measure, in the same setting: the value for AGTTTTTTAGGG was 1.25 Kd / Kd of best base at the position.
Same read-out and setting: with AGTTTTTTATGC the figure was 1.04 Kd / Kd of best base at the position; with ATTTTTTTAGGC, 1.03 Kd / Kd of best base at the position.
Consider AGTTTTTTCGGC, for which the binding signal is 5.64 Kd / Kd of best base at the position.

The values are drawn from PMC5913336, “True equilibrium measurement of transcription factor-DNA binding affinities using automated polarization microscopy”.
